Results published in PubChem BioAssay AID1117319 (Southern Research Institute, 2015).
“And” between values parts separate entries of the source, which are not always exact repeats. Identical values can stand only once. Among all 260,000 compounds or so, about 1,500 (0.58%) were called active. Not shown: some 5% with an inconclusive outcome.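 Rule for the calls: active = inhibition above a set limit at one or more doses, reproduced on every date tested; inconclusive = results disagree between test dates, or hit never tested in dose response; inactive = the rest.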 The list is a sample of the results. Results with a measured potency or affinity are listed apart.

Each compound was assayed against Virion infectivity factor (Human immunodeficiency virus type 1 group M subtype B (isolate BH10)) + Virion infectivity factor (Human immunodeficiency virus type 1 group M subtype B (isolate BRU/LAI)) + Virion infectivity factor (Human immunodeficiency virus type 1 group M subtype B (isolate PCV12)) + Virion infectivity factor (Human immunodeficiency virus type 1 group M subtype B (isolate HXB2)) + DNA dC->dU-editing enzyme APOBEC-3G (Homo sapiens) (UniProt P69720+P69721+P69722+P69723+Q9HC16) (assay: inhibitors of Vif binding to APOBEC3G peptide, primary screen, biochemical, TR-FRET, GST-Vif 1-94, biotin-A3G peptide, dose response retest (AID 1117319;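 note: Vif residues 1-94 fused to GST binding biotinylated APOBEC3G peptide 110-148; 0% = full assay without inhibitor and 100% = GST in place of GST-Vif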)). Conditions: active compounds read high.

inhibition, inactive:
O=C(c1cccn2c(=O)c3ccccc3nc12)N1CCN(Cc2ccc3c(c2)OCO3)CC1 3%
CN(C)CCn1cnc2c(c1=N)C(c1ccccc1)c1ccc3ccccc3c1O2 (configuration not stated) -7.72%
CC1(C)Cc2ccccc2C(C(=O)c2ccccc2)=N1 -10.3%
CCOC(=O)c1cc2sccc2n1CC(=O)N1CCCc2ccccc21 -4.99%
CCN1CCN(CC(=O)N2N=C(c3cccs3)CC2c2ccc(C)cc2)C(=O)C1=O (configuration not stated) 1.42%
Cc1csc(NC(=O)COc2ccc3c(C)cc(=O)oc3c2)n1 -13.9%
Cc1cccc(N2CCN(C(=O)CCNS(=O)(=O)c3ccc4c(c3)CCC(=O)N4)CC2)c1C -0.88%
CC(=O)c1ccc(N2CCN(C(=O)c3cc(C)on3)CC2)cc1 11.8%
CC(c1cccs1)N(C)Cc1nc(CCc2ccccc2)no1 (configuration not stated) 2.69%
CN1C(=O)[C@H]2[C@@H](c3ccc(C(F)(F)F)cc3)N[C@]3(CCCN(CC4CCCCC4)C3=O)[C@H]2C1=O 2.73%
CCN(CC(=O)NC1CCS(=O)(=O)C1)C(=O)C(c1ccccc1)c1ccccc1 (configuration not stated) 1.78% and 11.2%
CC(=O)N1CCN(S(=O)(=O)c2cccc(C(=O)NNC(=O)COc3c(C)cccc3C)c2)CC1 -12.3%
N#CCN1C(=O)C(=O)N(Cc2cccc(C(F)(F)F)c2)C1=O -1.35%
CC(NC(=O)c1ccccc1[N+](=O)[O-])C1CC2CCC1C2 (configuration not stated) 1.73%
O=C(Nn1cnc2ccccc2c1=O)c1ccc([N+](=O)[O-])cc1 -7.54%
c1ccc(CNn2nnnc2-c2ccccc2)cc1 1.36%
Oc1ccc(NCc2ccc(OCc3ccccc3)cc2)cc1 17.4%
O=[N+]([O-])c1ccc(COc2cccc(CNc3ccc(Br)cc3)c2)cc1 2.31%
CN(C)S(=O)(=O)c1ccc(N2CCCC2)c(C(=O)Nc2nc3c(ccc4ccccc43)s2)c1 -35.6%
O=C(NCc1nnnn1-c1ccc(F)c(F)c1)C(=O)c1c[nH]c2ccccc12 11.1%
Cc1cccc(N2CCN(C3=NC(=O)C(Cc4ccccc4)S3)CC2)c1 (configuration not stated) 14.4%
CCN1C(=C2C(=O)c3ccccc3C2=O)C=Cc2ccccc21 26.5%
O=C1C=Cc2ccccc2/C1=C/c1[nH]c(=O)[nH]c1O -10.7%
O=C1CC(NS(=O)(=O)c2cccnc2)CN1c1ccc(F)cc1 (configuration not stated) -4.88%
N#Cc1ccccc1Sc1ccccc1C(=O)Nc1ccc(Br)cc1 5.46%
Fc1ccccc1/C=C1\CCCC2=C1Nc1nnnn1C2c1ccccc1F (configuration not stated) 15.4%
C(=C1/CCCC2=C1Nc1ncnn1C2c1ccccc1)/c1ccccc1 (configuration not stated) 0.53%
CC1CCC/C(=C\Nc2ccccc2C(=O)O)C1=O (configuration not stated) 5.74%
CC1CCC/C(=C\Nc2ccc(C(=O)O)cc2)C1=O (configuration not stated) 4.93%
Cc1cc(C(=O)O)ccc1N/C=C1\CCCC(C)C1=O (configuration not stated) 10.9%
CCOC(=O)c1ccc(N/C=C2/CCCC(C)C2=O)cc1 (configuration not stated) 1.6%
Cc1ccc(C(=O)NCCc2csc(-c3cccnc3)n2)cc1 3.26%
O=C(CCC(=O)NNC(=O)c1ccc([N+](=O)[O-])cc1)NCc1ccccc1 6.94%
O=C(NCCO)c1cc2ccccc2cc1O 2.23% and 6.09%
COC1=CC(=O)C(OC)=C(OC)C1=O 5.9%
CCCCCCCCSC1=CC(=O)C(OC)=C(OC)C1=O 31.4%
CSCCC(NC(=O)c1ccco1)C(=O)NCCc1ccc(Cl)cc1 (configuration not stated) -15.8%
CC(=O)c1ccccc1NS(=O)(=O)c1ccccc1Cl -6.08%
CCN(CC)C(=O)Oc1ccc2c(c1)O/C(=C\c1ccco1)C2=O 12.6%
COC(=O)COc1ccc2c(c1)O/C(=C\c1ccco1)C2=O 24%
CC(C)Nc1nc2cccnc2s1 -0.88%
O=C(Nc1ccc(NC(=O)c2cccs2)cc1)c1ccc2c(c1)OCCO2 3.57%
O=C(CCc1c[nH]c2ccccc12)N1CCN(c2ccc(F)cc2)CC1 -3.01%
COc1ccc(N2CCN(C(=O)CCc3c[nH]c4ccccc34)CC2)cc1 3.01%
O=C(/C=C/c1ccccc1Cl)N(Cc1ccc(Cl)cc1)C1CCS(=O)(=O)C1 (configuration not stated) 23.6%
CCC(C)c1ccccc1NC(=O)c1cccnc1 (configuration not stated) -3.72%
Cc1cc(Cl)c(S(=O)(=O)NC2CCCC2)cc1OCC(=O)NC1CCCCC1 -2.05%
Cc1cc(Cl)c(S(=O)(=O)N2CCCC2)cc1OCC(=O)NC1CCCCC1 -1.25%
CC(=O)c1cccc(N(CC(=O)Nc2ccc(F)cc2F)S(C)(=O)=O)c1 7.3%
O=C(NNc1cccc(Cl)n1)Nc1cccc(C(F)(F)F)c1 2.4%
Cc1cc(C)cc(NC(=O)CSc2nnc(-c3ccccc3C)o2)c1 27.4%
COc1cc(NC(=O)c2cccc(Cl)c2)ccc1NC(=O)c1cccs1 2.27%
Cc1ccsc1C(=O)C1CCCN(Cc2cn(C)nc2-c2ccccc2)C1 (configuration not stated) -6.7%
Cc1cc(C)c(C#N)c(Oc2ccc(F)cc2)n1 18.6%
Cc1cc(C)c(C#N)c(Oc2ccc(O)cc2)n1 0.3%
O=C1c2ccc([N+](=O)[O-])cc2C(=O)N1CNc1ccccn1 3.96%
N#CCCN(Cc1ccccc1)C(=O)c1nccnc1C(=O)O -11%
O=C(N/N=C/c1cn(Cc2ccccc2)c2ccccc12)c1cccnc1 -5.6%
O=C(N/N=C/c1cn(Cc2ccccc2)c2ccccc12)c1ccncc1 8.92%
Cc1ccc(S(=O)(=O)Cc2c(C)noc2C)cc1 3.86%
O=CN/C=C/c1cccc(O)c1 -10.2%
O=C(/C=C/c1ccc(O)cc1)c1ccc(O)cc1O 9.02%
